Screening results deposited in PubChem BioAssay by The Scripps Research Institute Molecular Screening Center.
Hits are enriched below; roughly 3.5% of the tested compounds scored in any of these assays.
GPR151 activ – human GPR151 activation. PathHunter beta-arrestin GPR151 cells, luminescence. actives 1% (n = 650,000). Q8TDV0. activation, % at 11.2 µM; in the data active means activation above about 4.9%;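 further: 0% = median of compound wells and 100% = cells with positive control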
TEAD-YAP inh – TEAD-YAP interaction inhibition; HEK-TIYL cells, TEAD-Gal4/YAP UAS-luciferase luminescence; inhibition, % at 9.12 µM; actives 1.4% (n = 640,000); AID 1259422; in the data active means inhibition above about 32%;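 further: 0% = median of test compound wells and 100% = reference inhibitor wells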
MITF inh – inhibitors of human MITF. O75030. AlphaScreen MITF homodimerization, bead proximity signal. inhibition, % at 2.6 µM. actives 0.91% (n = 650,000); in the data active means inhibition above about 50%;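 further: 0% = vehicle wells with protein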
FBW7 act – activators of human E3 ligase FBW7 | Q969H0 | AlphaScreen FBW7–phospho-cyclin E peptide binding, activator screen | normalized activity (activation), % at 26.1 µM | actives 0.13% (n = 650,000); in the data active means normalized activity above about 1.9%;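 further: purified mutant Fbw7 with reduced substrate affinity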
MITF inh conf – human MITF inhibition, confirmation. actives 16% (n = 4,700). AlphaScreen MITF homodimerization, biotin/His-MITF beads. shares compounds with MITF inh. inhibition, % at 2.6 µM;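 active means inhibition above a cutoff derived from the DMSO control wells, cut at about 28% in these data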;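 further: 0% = MITF dimer wells with DMSO only; inhibitors lower the bead chemiluminescence by keeping MITF from dimerizing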
AlphaScreen DR – counter-screen: compounds optically interfering with AlphaScreen; shares compounds with MITF inh; AlphaScreen optical interference counterscreen, cell-free; IC50, µM; actives 6% (n = 480); call rule not given here
AlphaScreen intf2 – optically interferes with AlphaScreen signal; shares compounds with MITF inh; LysRS AlphaScreen counterscreen, signal interference, triplicate; inhibition, % at 2.6 µM; actives 7.6% (n = 4,700); AID 1259376;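 active means inhibition above a cutoff derived from the DMSO control wells, cut at about 30% in these data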
Numbers without * were called inactive.

`CCC(=O)c1ccccc1OCCCCN1CCN(CC)CC1` gave GPR151 activ 4, TEAD-YAP inh 8, MITF inh 60*, FBW7 act 0, MITF inh conf 18 and AlphaScreen intf2 13.
`CCN1CCN(CCOc2cccc(C(C)=O)c2)CC1` gave GPR151 activ 2, TEAD-YAP inh 13, MITF inh 66*, FBW7 act -1, MITF inh conf 8 and AlphaScreen intf2 8.
COC(=O)Nc1ccc(S(=O)(=O)N2CCC(C)CC2)cc1 was read as GPR151 activ 1, TEAD-YAP inh 2, MITF inh 75*, FBW7 act 0, MITF inh conf 7 and AlphaScreen intf2 19.
For CCOc1ccc(NC(=O)c2cc3cc(Br)cc(OC)c3oc2=O)cc1 the results were GPR151 activ -2, TEAD-YAP inh -1, MITF inh -14 and FBW7 act 0.
Screening CCCN1CCN(Cc2csc(Nc3ccc(C)cc3)n2)CC1 returned GPR151 activ 0, TEAD-YAP inh 8, MITF inh 61*, FBW7 act 0, MITF inh conf 9 and AlphaScreen intf2 20.
For C=CCc1cc(OC)ccc1OCCCCN1CCN(C)CC1 the results were GPR151 activ -1, TEAD-YAP inh -3, MITF inh 76*, FBW7 act 0, MITF inh conf -13 and AlphaScreen intf2 0.
Screening CC(C)(C)c1ccc(/C=C/C(=O)N2CCC(C(N)=O)CC2)cc1 returned GPR151 activ 1, TEAD-YAP inh -13, MITF inh 65*, FBW7 act 0, MITF inh conf -6 and AlphaScreen intf2 -10.
Nc1c(Br)cc2c(c1Br)C(=O)c1ccccc1C2=O was read as GPR151 activ -1, TEAD-YAP inh -25, MITF inh -4 and FBW7 act 0.
Screening COc1cc(CN2CCN(Cc3cccc(C)c3)CC2)cc2c1OCO2 returned GPR151 activ 1, TEAD-YAP inh 1, MITF inh 58*, FBW7 act 0, MITF inh conf 1 and AlphaScreen intf2 -1.
Screening CS(=O)(=O)N1CCc2cc(N3CCN(Cc4ccccc4OC(F)F)C3=O)ccc21 returned GPR151 activ 0, TEAD-YAP inh -43, MITF inh 13 and FBW7 act 0.
`CC(C)(C)c1csc2ncc(C(=O)NCc3ccccc3Oc3ccccc3)c(=O)n12` gave GPR151 activ 2, TEAD-YAP inh 1, MITF inh 0 and FBW7 act 0.
For O=C(Cc1cn(-c2ccc(Oc3ccccc3)nn2)c2ccccc12)NCCc1ccc(O)cc1 the results were GPR151 activ 1, TEAD-YAP inh -9, MITF inh -8 and FBW7 act 0.
`COCCNCCOCCOc1cccc(Cl)c1Cl` gave GPR151 activ -1, TEAD-YAP inh -1, MITF inh 26 and FBW7 act 0.
Screening CCCCOc1ccc(C(=O)Nc2c3c(nn2-c2ccc(Cl)cc2)CSC3)cc1 returned GPR151 activ -1, TEAD-YAP inh -6, MITF inh -3 and FBW7 act 0.
Screening CCCC(=O)Nc1ccc(NC(=S)NC(=O)c2ccc(OC)cc2)cc1 returned GPR151 activ -2, TEAD-YAP inh -11, MITF inh 8 and FBW7 act 0.
`O=C1ON=C(c2ccccc2)/C1=C/c1c(OCc2ccc(Cl)cc2)ccc2ccccc12` gave GPR151 activ 0, TEAD-YAP inh -62, MITF inh 21 and FBW7 act 0.
For CN(C)c1cccc(Nc2ccc(-c3ccccc3C=O)cn2)c1 the results were GPR151 activ 0, TEAD-YAP inh -16, MITF inh 63*, FBW7 act -2, MITF inh conf 56* and AlphaScreen intf2 61*.
Screening COc1ccccc1CNCC(=O)c1ccc(OC)c(OC)c1 returned GPR151 activ 0, TEAD-YAP inh 2, MITF inh 68*, FBW7 act 0, MITF inh conf -6 and AlphaScreen intf2 0.
